Cav3 T inh: blocks human Cav3.2 T-type calcium channel | O95180 | Cav3.2-expressing cells, Fluo-4 calcium fluorescence FDSS; stronger effect = lower value | B-score at 10 µM | actives 4% (n = 100,000) | AID 449739;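 active = single-dose well whose peak fluorescence ratio is a statistical outlier from its plate by either plate-standardised score or position-corrected B-score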
Target sequence (O95180 whole entry, looked up): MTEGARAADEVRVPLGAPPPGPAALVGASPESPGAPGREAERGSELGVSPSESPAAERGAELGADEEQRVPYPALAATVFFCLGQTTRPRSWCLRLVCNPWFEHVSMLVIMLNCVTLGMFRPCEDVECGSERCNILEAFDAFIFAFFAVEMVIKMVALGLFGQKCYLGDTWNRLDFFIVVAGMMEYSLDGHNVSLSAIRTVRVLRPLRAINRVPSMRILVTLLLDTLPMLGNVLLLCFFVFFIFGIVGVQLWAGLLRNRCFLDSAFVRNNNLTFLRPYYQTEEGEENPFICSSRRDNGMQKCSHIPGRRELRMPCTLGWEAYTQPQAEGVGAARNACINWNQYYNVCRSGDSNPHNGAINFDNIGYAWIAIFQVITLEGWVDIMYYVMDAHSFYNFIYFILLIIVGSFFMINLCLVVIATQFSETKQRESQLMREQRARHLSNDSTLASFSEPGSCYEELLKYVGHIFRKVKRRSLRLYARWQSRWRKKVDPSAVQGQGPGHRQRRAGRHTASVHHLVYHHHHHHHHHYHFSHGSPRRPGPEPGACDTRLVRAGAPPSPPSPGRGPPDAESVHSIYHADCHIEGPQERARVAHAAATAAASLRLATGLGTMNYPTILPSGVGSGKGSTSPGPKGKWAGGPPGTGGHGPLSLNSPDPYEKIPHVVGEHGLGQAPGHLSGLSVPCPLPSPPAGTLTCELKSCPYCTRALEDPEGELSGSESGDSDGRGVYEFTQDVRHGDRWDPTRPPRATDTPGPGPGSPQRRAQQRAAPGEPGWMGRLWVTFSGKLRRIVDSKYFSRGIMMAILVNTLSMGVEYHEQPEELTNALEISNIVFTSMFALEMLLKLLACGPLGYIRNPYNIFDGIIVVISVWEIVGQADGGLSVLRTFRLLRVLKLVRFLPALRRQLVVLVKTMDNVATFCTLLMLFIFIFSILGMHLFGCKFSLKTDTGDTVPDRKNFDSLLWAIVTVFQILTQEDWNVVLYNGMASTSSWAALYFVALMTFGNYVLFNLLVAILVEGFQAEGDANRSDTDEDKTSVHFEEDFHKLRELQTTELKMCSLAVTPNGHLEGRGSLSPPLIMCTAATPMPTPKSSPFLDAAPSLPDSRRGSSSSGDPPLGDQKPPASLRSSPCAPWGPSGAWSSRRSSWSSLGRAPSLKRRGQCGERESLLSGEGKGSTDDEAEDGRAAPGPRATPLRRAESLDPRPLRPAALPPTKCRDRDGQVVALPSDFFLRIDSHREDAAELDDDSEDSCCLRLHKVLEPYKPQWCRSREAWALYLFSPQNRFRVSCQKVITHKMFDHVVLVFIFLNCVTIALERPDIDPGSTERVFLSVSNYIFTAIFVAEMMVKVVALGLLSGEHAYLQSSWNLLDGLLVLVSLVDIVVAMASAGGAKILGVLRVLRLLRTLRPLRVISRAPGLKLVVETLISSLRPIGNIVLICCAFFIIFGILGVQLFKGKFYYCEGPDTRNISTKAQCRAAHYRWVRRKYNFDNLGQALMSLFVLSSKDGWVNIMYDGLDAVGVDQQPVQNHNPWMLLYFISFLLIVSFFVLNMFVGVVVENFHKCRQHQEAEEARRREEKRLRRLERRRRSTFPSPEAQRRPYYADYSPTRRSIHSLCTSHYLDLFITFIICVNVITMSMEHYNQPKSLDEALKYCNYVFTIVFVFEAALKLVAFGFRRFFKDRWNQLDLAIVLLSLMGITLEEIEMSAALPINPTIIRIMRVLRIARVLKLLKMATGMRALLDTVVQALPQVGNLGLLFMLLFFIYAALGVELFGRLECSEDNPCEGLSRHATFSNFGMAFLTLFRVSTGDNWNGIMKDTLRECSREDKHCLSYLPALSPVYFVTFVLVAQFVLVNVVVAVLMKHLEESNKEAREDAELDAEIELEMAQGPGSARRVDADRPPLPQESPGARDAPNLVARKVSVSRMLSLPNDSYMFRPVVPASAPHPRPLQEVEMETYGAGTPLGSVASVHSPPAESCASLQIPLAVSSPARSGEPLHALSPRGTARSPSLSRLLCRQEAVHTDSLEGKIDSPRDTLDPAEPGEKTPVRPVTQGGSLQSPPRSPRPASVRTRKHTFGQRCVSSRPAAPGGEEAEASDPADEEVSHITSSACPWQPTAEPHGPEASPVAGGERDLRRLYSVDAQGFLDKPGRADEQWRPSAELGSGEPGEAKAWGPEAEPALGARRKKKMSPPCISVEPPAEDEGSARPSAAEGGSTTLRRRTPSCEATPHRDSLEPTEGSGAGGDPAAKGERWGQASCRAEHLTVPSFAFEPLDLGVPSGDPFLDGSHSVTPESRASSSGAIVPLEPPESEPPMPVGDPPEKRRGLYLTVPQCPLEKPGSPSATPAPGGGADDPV
PLAP act: activators of human placental alkaline phosphatase. P05187. purified PLAP enzyme, luminescent substrate read-out; stronger effect = higher value. activation fold at 20 µM. actives 1.2% (n = 96,000). AID 696; in the data active = activation fold above about 2
PostGolgi yeast: growth inhibition of a yeast mutant, post-Golgi transport screen; post-Golgi transport phenotypic cell assay; inhibition, % at 10 µM; actives 0.9% (n = 98,000); AID 739;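 also: yeast cells grown in 1536-well plates; yeast grown about 18 h at 30C before absorbance read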
PostGolgi ctrl: inhibits growth of the yeast control strain. efflux-deficient yeast background strain, growth absorbance A615, 16 h. inhibition, % at 10 µM. actives 5% (n = 98,000). AID 738
DAT uptake mod: modulates human dopamine transporter uptake under cocaine; actives 1.3% (n = 110,000); AID 449768; B-score at 10 µM; LLC-PK1 hDAT cells, [14C]-dopamine uptake with cocaine IC80; actives deviate in either direction; Q01959;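 active = Z score or B-score, a plate-position-corrected score, falls beyond the plate's 99.7% confidence bounds, in either direction; inactive = both scores lie inside the 99.7% bounds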
D1 mod: allosterically modulates the human D1 dopamine receptor. HEK293 D1, CRE-luciferase, dopamine EC30 potentiation; actives deviate in either direction. B-score at 10 µM. actives 5.9% (n = 58,000). AID 641;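 active = luminescence count or its row- and column-corrected plate score outside the 99.7% band of the plate's sample wells, on either side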
Each line names hits and unclear results; the compound was inactive in the other large screens. Sampled rows, rich in hits. Any-hit rate of the full collection: about 12%. Rule as the data show it, unless noted: active = inhibition above about 30%; inactive = the rest.

COCCn1cnnc1SCC(=O)c1ccc(S(=O)(=O)N2CCCC2)cc1	none
O=C(Nc1ccccc1C(=O)OCc1nnc(-c2ccccc2)o1)c1ccco1	PostGolgi ctrl 48
CCCCOc1ccc(C(=O)C(CN2CCOCC2)c2ccccc2)cc1 (stereo not drawn)	none (no result: PLAP act, PostGolgi yeast, PostGolgi ctrl, D1 mod)
CCOc1ccc(OCC)c(NC(=O)C2CCCN(S(=O)(=O)c3c(C)n[nH]c3C)C2)c1 (stereo not drawn)	PLAP act 2
Cc1ccc(Cn2c(Sc3ncccn3)nc3c2c(=O)[nH]c(=O)n3C)cc1	none
NC(=O)c1ccc(C(F)(F)F)n(Cc2c(Cl)cccc2Cl)c1=O	PostGolgi ctrl 34 (no result: D1 mod)
CCCN(CCC)c1nc(Cl)nc(NCc2ccco2)n1	PostGolgi ctrl 38.4 (no result: D1 mod)
COc1ccc(C(=O)CSc2nnc(CNc3ccc(C)cc3C)n2Cc2ccco2)cc1	none (no result: Cav3 T inh)
CC(=O)Nc1ccc(S(=O)(=O)n2cnc3ccccc32)cc1	none (no result: D1 mod)
O=C(c1ccc(Cn2cc(Br)cn2)o1)N1N=C(C(F)F)CC1(O)C(F)F (stereo not drawn)	PLAP act 2 (no result: D1 mod)
O=C(CN(c1ccc(Cl)c(C(F)(F)F)c1)S(=O)(=O)c1ccccc1)N/N=C/c1cccc2c1OCCO2	none (no result: Cav3 T inh, DAT uptake mod, D1 mod)
CCOC(=O)c1c(-c2ccc(-c3ccccc3)cc2)csc1NC(=O)C1C2CCC(O2)C1C(=O)O (stereo not drawn)	Cav3 T inh -4.6 (no result: D1 mod)
Clc1ccc(SCCCCn2ccnc2)cc1	none
COc1ccccc1OCC(=O)N(Cc1nc(-c2ccccc2)no1)C1CCCCC1	Cav3 T inh -8.1
CC(C)Cn1[nH]c2c3c(ccc2c1=O)C(=O)c1ccccc1C3=O	none (no result: D1 mod)
CC(C)(C)n1nnnc1C(c1ccc(C(F)(F)F)cc1)N(Cc1ccc(F)cc1)Cc1ccco1 (stereo not drawn)	Cav3 T inh -4.3 (no result: PLAP act, PostGolgi yeast, PostGolgi ctrl, D1 mod)
O=C(CSCC(=O)N1CCN(c2ccccc2)CC1)Nc1nc(-c2ccc(Cl)s2)cs1	Cav3 T inh -5.6 (no result: D1 mod)
Cc1cccc(C)c1N(CC(O)Cn1c2ccccc2c2ccccc21)S(C)(=O)=O (stereo not drawn)	none (no result: D1 mod)
C=CCn1c(=O)/c(=C/c2ccc(F)cc2)s/c1=C(\C#N)c1nnc2n1CCCCC2	none
Cc1cc(NC(=O)COc2cccc(Oc3ccccc3)c2)no1	PostGolgi ctrl 31
CC(NC(=O)CCCCCN1C(=O)c2ccccc2C1=O)c1ccc2c(c1)CCCC2 (stereo not drawn)	Cav3 T inh -3.66 (no result: D1 mod)
COc1ccc(/C=N/NC(=O)c2ccn[nH]2)cc1COc1ccc(Cl)cc1Cl	PostGolgi ctrl 62.5 (no result: D1 mod)
C=C(C)Cn1c(N2CC(C)CC(C)C2)nc2c1c(=O)[nH]c(=O)n2C (stereo not drawn)	D1 mod 7 (no result: PLAP act, PostGolgi yeast, PostGolgi ctrl)
CC12CCC(C(=O)N3CCN(Cc4ccccc4)CC3)(OC1=O)C2(C)C (stereo not drawn)	none
COc1ccc(-n2c(SCC(=O)NCc3ccco3)nc3c([nH]c4ccccc43)c2=O)cc1	none (no result: D1 mod)
COc1ccc(C2=[N+]([O-])C(C)(C)N(O)C2C)cc1 (stereo not drawn)	none (no result: PLAP act, PostGolgi yeast, PostGolgi ctrl, D1 mod)
O=C(COc1ncnc2scc(-c3ccc(Cl)cc3)c12)NCc1ccco1	none (no result: D1 mod)
COn1c2c(c3c4nonc4ccc31)CCCC2	none (no result: D1 mod)
Cn1ccnc1SCc1cn2cc(Br)ccc2n1	DAT uptake mod -8.7, D1 mod -4.7
Cc1ccc(N(CC(O)CON=C2c3ccccc3-c3ccccc32)S(C)(=O)=O)cc1 (stereo not drawn)	PostGolgi ctrl 67 (no result: D1 mod)
Cc1cc(C(=O)COC(=O)c2n[nH]c3ccccc23)c(C)n1CC1CCCO1 (stereo not drawn)	none (no result: D1 mod)
CC(=O)c1cccc(NS(=O)(=O)c2cc(OCC(N)=O)c(C)cc2Cl)c1	none (no result: D1 mod)
CCOC(=O)N1CCC(Nc2nc3ccccc3nc2NS(=O)(=O)c2ccc(Cl)cc2)CC1	none
CCCc1nc(SCc2ccccn2)c2c(=O)n(C)c(=O)n(C)c2n1	none (no result: D1 mod)
CCOC(=O)CSc1nc2c(c(=O)[nH]c(=O)n2C)n1CCCc1ccccc1	none
Cc1cc(N2CCN(C(=O)c3ccco3)CC2)n2ncc(-c3ccccc3)c2n1	PostGolgi yeast 101, PostGolgi ctrl 102
Cc1ccc(N(CC(O)Cn2c3ccccc3c3ccccc32)S(C)(=O)=O)cc1 (stereo not drawn)	PostGolgi ctrl 51 (no result: D1 mod)
Cc1nn(-c2ccccc2)c2c1C(c1ccncc1)C(C#N)=C(N)O2 (stereo not drawn)	PostGolgi ctrl 31.8
COc1cccc(C(c2sc3nc(C)nn3c2O)N2CCN(c3ccccc3F)CC2)c1 (stereo not drawn)	DAT uptake mod 2.7 (no result: PLAP act)
COc1ccc(C(=O)N2CCN(C(=O)Cc3ccccc3)CC2)cc1OC	PostGolgi ctrl 47
COc1ccccc1Cn1c(-c2ccco2)nc2nc3ccccc3nc21	D1 mod 12 (no result: PLAP act, PostGolgi yeast, PostGolgi ctrl)
COc1ccc(C(=O)Nn2c(SCC(=O)NCc3ccco3)nc3ccccc3c2=O)cc1	D1 mod -9.3
C/C(=N\O)C(=O)OC1CC(C)CCC1C(C)C (stereo not drawn)	Cav3 T inh -4.7 (no result: D1 mod)
COc1ccc(S(=O)(=O)Nc2cc(C)ccc2OC)cc1C	Cav3 T inh -7.7
CC(C)CCn1c(SCC(=O)N2CC(=O)Nc3ccccc32)nc2scc(-c3cccs3)c2c1=O	none (no result: D1 mod)
Oc1c(Cl)cc(Cl)cc1Sc1cc(Cl)cc(Cl)c1O	DAT uptake mod -4.3 (no result: Cav3 T inh, PLAP act, PostGolgi yeast, PostGolgi ctrl)
O=C1COc2ccc3ccccc3c2CN1	none
COc1ccccc1N1CCN(C2CCN(C(=O)c3cc(OC)c(OC)c(OC)c3)CC2)CC1	PostGolgi yeast 36 (no result: D1 mod)
CC1(C)CC(=O)CC(=Nc2ccc(C(=O)O)cc2)C1	none
O=c1cc(-c2cccc3ccccc23)[nH][nH]1	DAT uptake mod 2.4 (no result: PLAP act, D1 mod)
Cc1ccc(SCC(=O)N(Cc2nc(-c3ccccc3)no2)C(C)C)cc1	PostGolgi ctrl 30
COc1ccc(-c2nsc3c(N4CCCC4)ncnc23)cc1	D1 mod -4.4
COC(=O)c1sccc1NC(=O)c1cc(OC)cc(OC)c1	DAT uptake mod -8 (no result: PLAP act, PostGolgi yeast, PostGolgi ctrl, D1 mod)
CCOC(=O)c1cnn(-c2ccccc2)c1-n1cccc1C(=O)C(=O)Nc1ccc(F)cc1	Cav3 T inh -4.25 (no result: D1 mod)
O=C(NCCSCc1ccc(Cl)cc1Cl)c1ccc(CN2CCOCC2)cc1	Cav3 T inh -4.3, PostGolgi yeast 76, PostGolgi ctrl 31, DAT uptake mod 3.2 (no result: D1 mod)
Cc1ccc(N(CC(=O)Nc2ccccc2C(=O)NCc2ccco2)S(=O)(=O)c2ccccc2)cc1C	Cav3 T inh -6 (no result: D1 mod)
CC(C)CNS(=O)(=O)c1ccc(CCC(=O)Nc2ccc3c(c2)OCCO3)cc1	none (no result: D1 mod)
Cc1c(NC(=O)Nc2cccc(Cl)c2)c(=O)n(-c2ccccc2)n1C	PostGolgi ctrl 37 (no result: D1 mod)
Cc1ccc(C(=O)NCc2ccc3c(c2)OCO3)cc1S(=O)(=O)N1CCOCC1	none
Cc1ccc(-c2nnc(Cc3ccc(Cl)cc3)o2)cc1	none (no result: D1 mod)
Cc1ccc(C(=O)NCCSc2ccc(Cl)cc2)cc1S(=O)(=O)Nc1ccccc1	none (no result: D1 mod)
COc1ccc(N(C(=O)c2ccco2)S(=O)(=O)c2ccc(F)cc2)cc1	none (no result: PLAP act, PostGolgi yeast, PostGolgi ctrl, D1 mod)
